# Pf Dd2 growth: inhibitors of Plasmodium falciparum Dd2 growth | actives 4.3% (n = 120,000) | Potency, µM (top dose mostly 28.9 µM), for inactives: at the highest dose activity, negative = inhibition, hits mostly inhibitors | P. falciparum Dd2 growth, SYBR Green, 72 h; active = well fitted inhibition curve with a large enough effect;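 also: plate controls were DMSO vehicle for no effect and reference drug for full effect; nearly all actives have a fitted effect of over 65% in size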
#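 Infected erythrocytes (Dd2, 0.3% parasitemia, 2.5% hematocrit final) are added to compound in RPMI-1640/Albumax II medium, grown 72 h at 37C in low oxygen, then lysed with saponin/Triton-X containing SYBR Green and read by fluorescence.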
# An asterisk follows results filed as active; i = inactive; [ ] = dose if it differs, or a comment. The full list was thinned out, with hits kept by preference. Potency is read from the fitted curve at half-maximal effect.
SMILES,Pf Dd2 growth
COc1ccc(-n2nc(C(=O)NCCCOC(C)C)c3c4ccccc4n(C)c3c2=O)cc1,-13%
O=C(Nc1ccc(N2CCC(NCC(c3ccncc3)N3CCOCC3)CC2)cc1)C1CCCC1 (stereo not given),-9%
Cc1nc2cccnc2n1CC1CCCN(C(=O)Nc2cccc(C(F)(F)F)c2)C1 (stereo not given),11µM*
CCOc1ccccc1NC(=O)N1CCC(N2C(=O)C3(CCCC3)C2c2ccccc2)CC1 (stereo not given),8.9µM*
O=C1NCCCCCCN(Cc2ccncc2)[C@@H]2CN(S(=O)(=O)Cc3cccc(F)c3)CC[C@H]12,8.9µM*
CCn1ccnc1CN1CCCC12CCN(c1ccc(C(F)(F)F)cn1)CC2,-7%
O=C(NCCc1ccc(Cl)cc1)c1nc(-c2ccc(Cl)cc2Cl)c2cnccn12,4.5µM*
COc1ccc(OC(=O)CSc2nnc(-c3ccc(F)cc3)o2)cc1,14%
CCN(CC)CCNC(=O)c1ccc2c(=O)n3nc(Nc4cccc(Cl)c4C)sc3nc2c1,5.6µM*
O=C(CN1CCCc2nc(C3CC3)ncc2C1=O)NCc1cccs1,-19%
Cc1ccc(Cl)cc1NC(=O)c1cnn2c(C(F)F)cc(-c3ccccc3)nc12,14%
Cc1ccc(-n2c(=O)c3ccc(C(=O)NCc4ccccc4Cl)cc3n(CC(N)=O)c2=O)cc1,23%
CN(Cc1ccccc1)C(=O)[C@@H]1CN(S(C)(=O)=O)C[C@H]1c1ccncc1,-10%
O=C(CCNc1c(-c2ccc(F)cc2)nc2cnccn12)NC1CCCC1,20%
CCCN(CC1CCOC1)C(=O)Nc1ccc(CC)cc1 (stereo not given),-4%[5.79 µM]
CCOc1ccc(N2CC(c3nc4ccccc4n3CCOc3ccc(CC)cc3)CC2=O)cc1 (stereo not given),-27%
COc1ccccc1Oc1ncccc1CNC(=O)c1cccnc1C,-5%
COc1cccc(CC(=O)N2CCC3(CC2)CC(O)CCO3)c1 (stereo not given),7%
O=C1NC(C(=O)Nc2cccc(Cl)c2)Cn2cccc21 (stereo not given),-18%
Cc1cc(-c2ccc(C)c(S(=O)(=O)NCc3cccc(Br)c3)c2)on1,20%
COc1cc2c(cc1OC)C(CNC(=O)c1ccccc1)N(C(=O)Nc1cccc(F)c1)CC2 (stereo not given),-11%
Fc1ccc(CN2CC[C@H](c3nc4ccccc4s3)C2)cc1F,i
CC1(C)[C@H](Cc2cc(COc3ccccc3)on2)C[C@@H]1NC(=O)C1CCC1,11µM*
N#Cc1cccc(CN2C[C@H](O)C[C@H]2c2nc(CS(=O)(=O)c3ccc(F)cc3)no2)c1,i
CN(C)c1ccc(CN2CCC3(COc4ccccc4C(=O)N3)C2)cc1 (stereo not given),1%
SMILES,Pf Dd2 growth
Cn1c(C(=O)N2CCC3(CCNC(=O)CC3)CC2)cc2c(Cl)cccc21,-6%
Cc1ccc(CN2CC(Oc3ccccc3C(=O)N3CCOCC3)C2)cc1C,2.8µM*
COc1ccc(CN(CC2CCCO2)C(=O)C2CCN(CC(N)=O)CC2)cc1 (stereo not given),-20%
CC(C)C1=NOC2(CCN(Cc3cccn3C)C2)C1 (stereo not given),2%[44.1 µM]
COc1ccc(C(=O)N2CCCC(Cc3nc(C4CCOCC4)no3)C2)cc1OC (stereo not given),-7%
C[C@H]1[C@@H]2[C@@H](O)C([C@H](C)C(=O)NCc3cccnc3)CC[C@@]2(C)CC[C@@H]1NC(=O)c1ccc(C#N)cc1 (stereo not given in full),-6%
COc1ccc(-n2nc(C(=O)N3CCN(c4ccccc4OC)CC3)c3c4ccccc4n(C)c3c2=O)cc1,73%
Cc1cc(S(=O)(=O)C(CNC(=O)c2ccc(OC(C)C)cc2)c2cccs2)ccc1F (stereo not given),5µM*
Cc1ccc(NC(=O)c2cnc(N3CCCCC3)c3ccccc23)cc1Cl,-22%
CCc1ccccc1NC(=O)Cn1cccc1-c1nc(-c2ccccc2)no1,2.8µM*
CC1=C(C(=O)Nc2ccc(C)cc2C)C(c2ccc(C(C)C)cc2)n2nc(C(F)(F)F)nc2N1 (stereo not given),13µM*
Cc1ccc(-c2ccccc2C=O)cc1Cl,14%[44.1 µM]
CO[C@H]1[C@H](NC(=O)c2cc(C3CC3)[nH]n2)c2ccccc2C12CCNCC2,-17%
C=CCCC(CN1CCOCC1)Oc1ccc(-c2ccccc2)nn1 (stereo not given),-12%
COc1ccc(N2CCN(C3CCCN(C(=O)C(C)(C)N)C3)CC2)cc1 (stereo not given),4%
COc1ccc(-c2nnc([C@H]3CCN(S(C)(=O)=O)C3)o2)cc1,13%[44.1 µM]
Cc1cccc(Nc2nc(N)nc(N)c2S(=O)(=O)c2ccccc2)c1,i
Cc1csc(NC(=O)c2ccc3c(c2)OCCN(CCC(F)(F)F)C3)n1,-20%[44.1 µM]
O=C(CN1C(=O)CNC1=O)N1C[C@H](CO)C[C@H](CN2CCOCC2)C1,-5%
COc1ccccc1Nc1ncc2c(n1)CCN(Cc1ccc(C)s1)C2,69%
O=S(=O)(Nc1nc2n(n1)C(c1ccc(F)cc1)C=C(c1ccccc1)N2)c1ccc(Cl)cc1 (stereo not given),-16%

# Source: PubChem BioAssay
